Pol kappa inh-1: blocks human DNA polymerase kappa activity; AID 588579; Q9UBT6; 400,000 compounds, 0.53% hits; Potency, µM (highest dose often 107 µM), usual class: inhibitors; purified Pol kappa, fluorescent DNA synthesis assay, 10 min
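Kinetic fluorescence readout at 0 and 10 min followed reaction start with substrate at 50 nM final. Beforehand, enzyme (10 nM Pol kappa) stood 15 min with compound at room temperature; buffer-only wells were negative controls.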
POLI inh: inhibitors of human DNA polymerase iota; Pol iota fluorescent replication assay, 10 min; Potency, µM (series often up to 115 µM), actives largely listed as inhibitors; Q9UNA4; 390,000 compounds, 1% hits
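Pol iota at 10 nM preincubated 15 min with compounds at room temperature; reaction started with fluorescent substrate, 50 nM final. Fluorescence read kinetically at 0 and 10 min; buffer-only wells as negative control.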
Pol beta inh: DNA polymerase beta (human) inhibition | Pol beta primer extension/strand displacement, fluorescence kinetic | Potency, µM (doses to about 114 µM), usual class: inhibitors | 340,000 compounds, 1.3% hits | AID 485314
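10 nM enzyme + cpd, 15 min RT; start with substrate 50 nM final; read 0 min and after 10 min RT. Corrected, normalized data; 4-parameter Hill curve fit.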
Pol eta inh-1: inhibitors of human DNA polymerase eta | Q9Y253 | recombinant Pol eta, fluorescent DNA replication assay | Potency, µM (top dose mostly 114 µM), usual class: inhibitors | 390,000 compounds, 1.2% hits | AID 588591
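Fluorescent replication assay: 50 nM final substrate added after a 15 min room-temperature compound preincubation with 10 nM enzyme. Signal taken at 0 min and again at 10 min.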
WRN inhibitor: inhibitors of human WRN helicase. 360,000 compounds, 0.46% hits. AID 651768. Potency, µM (titrated, usually from 114 µM), usual class: inhibitors. Q14191. WRN helicase unwinding, fluorescent forked duplex, kinetic; also: nearly all actives have a fitted effect of over 55% in size
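Screening of the MLSMR collection measured strand separation of a quenched forked DNA duplex (100 nM) by 20 nM WRN with 2 mM ATP, all final. Compounds were preincubated with enzyme 15 min at room temperature.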
PGK validate: blocks T. brucei phosphoglycerate kinase | TbPGK coupled GAPDH assay, Kinase-Glo luminescence | shares compounds with Pol kappa inh-1 | 500 compounds, 79% hits | AID 686980 | Potency, µM (highest dose often 57.5 µM), actives largely listed as inhibitors; also: nearly all actives have a fitted effect of over 65% in size
Target sequence (P07378 whole entry, looked up): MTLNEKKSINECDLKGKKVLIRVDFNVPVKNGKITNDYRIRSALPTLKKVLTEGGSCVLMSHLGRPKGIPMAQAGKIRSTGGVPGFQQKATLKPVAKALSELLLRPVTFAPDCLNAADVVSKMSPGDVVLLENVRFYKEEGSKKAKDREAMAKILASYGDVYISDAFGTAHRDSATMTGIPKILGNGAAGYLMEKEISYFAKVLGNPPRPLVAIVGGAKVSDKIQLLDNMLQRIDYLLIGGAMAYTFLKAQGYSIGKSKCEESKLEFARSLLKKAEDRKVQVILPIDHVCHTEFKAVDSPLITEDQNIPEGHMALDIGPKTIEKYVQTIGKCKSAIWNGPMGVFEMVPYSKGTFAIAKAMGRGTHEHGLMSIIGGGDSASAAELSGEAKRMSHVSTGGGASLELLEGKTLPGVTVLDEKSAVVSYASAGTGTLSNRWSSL
Pol iota confirm: Confirm cherry-picked inhibitors of human polymerase iota; shares compounds with Pol kappa inh-1; Pol iota primer extension, TAMRA/BHQ fluorescence; Potency, µM, actives largely listed as inhibitors; 1,500 compounds, 77% hits; AID 720496
Pol kappa inh-2: confirmation of human DNA polymerase kappa inhibitors | shares compounds with Pol eta inh-1 | purified Pol-kappa, fluorescent strand-displacement substrate | Potency, µM, usual class: inhibitors | 920 compounds, 76% hits
Pol eta inh-2: Pol eta (human) inhibition, cherry-pick confirmation. shares compounds with Pol eta inh-1. Pol eta primer extension, TAMRA/BHQ fluorescence, 10 min. Potency, µM, hits mostly inhibitors. 2,600 compounds, 64% hits
A number is an active result; [ ] = dose if it differs, or a comment. The list is not random: actives were taken first. Their share in the collection is about 2.3%. Calls follow the shape of the dose curve; as a rule, active = well fitted curve in the direction sought with a large enough effect; inconclusive = small, poorly fitted or top-dose-only effect, or another doubt; inactive = no such curve, though single readings can be large; an effect the other way counts as inactive or inconclusive.

For CNC(=O)C1CCC(Cn2c(=O)c3sccc3n(CC(=O)Nc3cc(C)cc(C)c3)c2=O)CC1 (centres undefined) the results were Pol kappa inh-1 inactive, POLI inh inactive, Pol beta inh inactive, Pol eta inh-1 inactive and PGK validate inactive.
For CN(C)CCCO[C@H]1C([C@H](O)CO)O[C@@H]2OC(C)(C)O[C@@H]21 (some centres undefined) the results were POLI inh inactive, Pol beta inh inactive and Pol eta inh-1 inactive.
`O=C(N/N=C/c1ccc(-c2ccccc2C(=O)O)o1)c1cccs1` gave Pol kappa inh-1 25.1µM, POLI inh 20µM, Pol beta inh 14.1µM, Pol eta inh-1 17.8µM, WRN inhibitor inconclusive, Pol iota confirm inconclusive and Pol eta inh-2 60.1.
Nc1ncc(O)c(N)n1 was read as Pol kappa inh-1 inactive.
O=C(O)CN1C(=O)/C(=C\c2cc(Br)ccc2OCc2ccccc2F)SC1=S was read as Pol kappa inh-1 inactive, POLI inh inactive, Pol beta inh inconclusive, Pol eta inh-1 inconclusive, WRN inhibitor inactive[11.6 µM] and Pol eta inh-2 inconclusive.
Screening O=C(NN1C(=O)/C(=C/C=C/c2ccco2)SC1=S)c1ccncc1 returned Pol kappa inh-1 3.16µM, POLI inh 1.26µM, Pol beta inh inconclusive, Pol eta inh-1 1.41µM, WRN inhibitor 3.16µM, PGK validate 3.26µM, Pol iota confirm 6.7, Pol kappa inh-2 3.77 and Pol eta inh-2 3.38.
Screening O=C(NCCO)c1cccc2c1C(=O)c1ccccc1-2 returned Pol kappa inh-1 inactive, POLI inh inactive, Pol beta inh inactive, Pol eta inh-1 inactive and WRN inhibitor inactive.
CCOC(=O)C1(Cc2cccc(F)c2)CCN(C(=O)C2CCOCC2)CC1 was read as Pol kappa inh-1 inactive, POLI inh inactive, Pol beta inh inactive, Pol eta inh-1 inactive and WRN inhibitor inactive.
Screening C=C(C)C(=O)Oc1ccc(N=Nc2ccc(C)cc2)ccc1=O returned Pol kappa inh-1 50.1µM, POLI inh inconclusive, Pol eta inh-1 3.55µM, WRN inhibitor 39.8µM, PGK validate 1.46µM, Pol iota confirm 23.8, Pol kappa inh-2 10.6 and Pol eta inh-2 19.
Screening O=C(Nc1ccc(-c2nc3ccccc3[nH]2)cc1)c1ccc(C(F)(F)F)cc1 returned Pol iota confirm inconclusive.
Screening CC(/C=N/n1c(-c2cccnc2)n[nH]c1=S)=C\c1ccco1 returned Pol kappa inh-1 inconclusive, POLI inh inconclusive, Pol beta inh inactive, Pol eta inh-1 inactive and WRN inhibitor inconclusive.
For Cc1cc(Cl)ccc1NC(=O)Cn1nc(C)c2c(C)n(-c3ccccc3)nc2c1=O the results were Pol kappa inh-1 inconclusive, POLI inh 50.1µM, Pol beta inh 39.8µM, Pol iota confirm 75.2, Pol kappa inh-2 47.4 and Pol eta inh-2 inconclusive.
O=C(NCc1ccccc1)c1ccc(NC(=O)C2CCCC2)cc1 was read as Pol kappa inh-1 inactive, POLI inh inactive, Pol eta inh-1 inactive, WRN inhibitor inactive and PGK validate inactive.
For O=C1/C(=C\c2ccc(O)cc2)SC(=S)N1c1cccnc1 the results were Pol kappa inh-1 inactive, POLI inh inconclusive, Pol beta inh inconclusive, Pol eta inh-1 inconclusive, WRN inhibitor inactive[11.6 µM] and Pol iota confirm inconclusive.
`O=C(O)CCNc1ccc(NCCC(=O)O)c2c1C(=O)c1ccccc1C2=O` gave Pol kappa inh-1 22.4µM, POLI inh 12.6µM, Pol beta inh 12.6µM, Pol eta inh-1 4.47µM, WRN inhibitor inconclusive, PGK validate 16.3µM, Pol iota confirm 18.9 and Pol eta inh-2 10.7.
`O=C(N/N=C/c1cccc(F)c1)c1cc(-c2ccco2)nc2ccccc12` gave Pol kappa inh-1 17.8µM, POLI inh inconclusive, Pol beta inh inactive, Pol eta inh-1 2.24µM, WRN inhibitor 56.2µM, PGK validate 5.8µM, Pol iota confirm 8.44 and Pol eta inh-2 13.5.
`O=Cc1ccc2oc3nc4n(c(=O)c3c(=O)c2c1)CCCS4` gave Pol kappa inh-1 20µM, POLI inh 7.94µM, Pol beta inh 8.91µM, Pol eta inh-1 2.51µM, WRN inhibitor 20µM, Pol iota confirm 4.74, Pol kappa inh-2 8.44 and Pol eta inh-2 10.7.
Screening O=C1C=C(c2ccccc2)OC2(CCCC2)O1 returned Pol kappa inh-1 inactive, POLI inh inactive, Pol beta inh inactive, Pol eta inh-1 inactive and WRN inhibitor inactive.
`COc1ccc(NC(=O)CN(C)C(=O)c2cc(-c3ccco3)nc3ccccc23)cc1` gave Pol kappa inh-1 44.7µM, POLI inh 8.91µM, Pol eta inh-1 2.82µM, WRN inhibitor 63.1µM, Pol iota confirm 29.9 and Pol eta inh-2 42.6.
Screening O=C(Cc1cccc(F)c1)NO returned Pol kappa inh-1 inactive and POLI inh inactive.
`CNC(=O)C1CCC(Cn2c(=O)c3sccc3n(CC(=O)N3CCC(C)CC3)c2=O)CC1` (centres undefined) gave Pol kappa inh-1 inactive, POLI inh inactive, Pol beta inh inactive, Pol eta inh-1 inactive and PGK validate inactive.
For Cc1ccc(NC(=O)CN2C(=O)N/C(=C/c3cc(C)n(-c4ccc(C(=O)O)cc4)c3C)C2=O)cc1 the results were Pol kappa inh-1 inconclusive, POLI inh 35.5µM, Pol beta inh 50.1µM, Pol eta inh-1 22.4µM, WRN inhibitor inactive[11.6 µM], Pol iota confirm 42.3, Pol kappa inh-2 23.8 and Pol eta inh-2 26.9.
For Nc1c(C(=O)O)cnc2c(-c3ccc(Cl)cc3)cnn12 the results were Pol kappa inh-1 inactive, POLI inh inactive, Pol beta inh inactive, Pol eta inh-1 inactive, WRN inhibitor inconclusive and PGK validate inconclusive.
